# HCV inh: HCV inhibition. Huh7.5.1 HCVcc-Cre infection, luciferase reporter, 44 h. AID 651820. Potency, µM (highest dose often 41.8 µM), for inactives: at the highest dose activity change, negative = inhibition, hits mostly inhibitors. 340,000 compounds, 3.4% hits; further: potency means the concentration at half of the fitted maximal effect; on the % scale 0 is the no-effect control and ±100 the full control effect
#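 After 44 h co-culture of compound, cells and HCVcc-Cre (~0.5 moi), substrate is added for 15 min at room temperature and luciferase measured over 15 sec. Cells were seeded at 1,000/well and pre-cultured 4 h.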
# SARS PLP yeast: SARS-CoV PLP inhibition in yeast; S. cerevisiae expressing SARS-CoV PLpro, growth rescue; Potency, µM (titrated, usually from 32.9 µM), for the others: at the highest dose activity, positive = growth rescue, actives largely listed as activators; 330,000 compounds, 0.19% hits; calls by dose curve; further: potency means the concentration at half of the fitted maximal effect; 0% is about no effect; nearly all actives have a fitted effect of over 55% in size
# Pf growth 48h: inhibits P. falciparum growth in the first generation, 48 h | P. falciparum luciferase growth in erythrocytes, 48 h | Potency, µM (titrated, usually from 28.7 µM), inactives show at the top dose activity change, negative = inhibition, actives largely listed as inhibitors | 310,000 compounds, 5.9% hits | AID 504832; further: potency means the concentration at half of the fitted maximal effect; on the % scale 0 is the no-effect control and ±100 the full control effect
#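 A one-generation exposure of luciferase-tagged malaria parasites in RPMI 1640/Albumax erythrocyte culture, 37 C and 5% CO2. Inhibition is inferred from decreased luminescence after adding detection reagent.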
# Sm TGR inh: S. mansoni TGR enzyme inhibition; Q962Y6; purified TGR, DTNB reduction, TNB absorbance 405 nm; Potency, µM (top dose mostly 114 µM), for the others: top-dose activity change, negative = inhibition, most hits filed as inhibitors; 360,000 compounds, 3% hits; AID 485364; further: potency means the concentration at half of the fitted maximal effect; on the % scale 0 is the no-effect control and ±100 the full control effect; nearly all actives have a fitted effect of over 60% in size
#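 First, TGR (20 nM dispensed) and NADPH were mixed with compound. Second, a 15 min room-temperature incubation followed. Third, further NADPH and then DTNB were added to start the reaction. Finally, TNB absorbance was monitored kinetically.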
# Pf growth 96h: P. falciparum growth inhibition at 96 hours | P. falciparum luciferase reporter growth, 96 h | Potency, µM (titrated, usually from 28.7 µM), for the others: at the highest dose activity change, negative = inhibition, actives largely listed as inhibitors | 320,000 compounds, 6.9% hits; further: potency means the concentration at half of the fitted maximal effect; on the % scale 0 is the no-effect control and ±100 the full control effect
#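 Cell-based qHTS: luciferase-tagged P. falciparum in erythrocytes (2% hematocrit, 0.05% parasitemia final) incubated with compounds for 96 hours, 37 C, 5% CO2; luciferase detection reagent then added and luminescence measured.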
# HCMV antiviral: inhibitors of human cytomegalovirus; activity change, negative = inhibition, % at 57.5 µM; 410,000 compounds, 4.5% hits; AID 1259415; HFF cells, HCMV-luciferase reporter, 72 h; active compounds read low; in the data active means activity change below about -60%; inconclusive means no clear call, values can overlap the other calls; inactive means above about -39%; further: on the % scale 0 is the no-effect control and ±100 the full control effect
#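 Luciferase read-out from HCMV-luciferase-infected HFFs (MOI 1 PFU/cell) 72 h post infection at 37C; compounds added after 16 h cell attachment; activity normalized between buffer-only basal and Salinomycin (10uM) inhibitor controls.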
# An asterisk follows results filed as active; ? = inconclusive; / = not tested or not shown; + = active, no number; [ ] = another dose, or the depositor's remark. Compounds with a hit are over-represented: about 15% of the library has one in this group of screens. Unless noted, the call rests on the fitted dose curve; in most records, active means well fitted curve in the direction sought with a large enough effect; inconclusive means small, poorly fitted or top-dose-only effect, or another doubt; inactive means no such curve, though single readings can be large; an effect the other way counts as inactive or inconclusive.
SMILES,HCV inh,SARS PLP yeast,Pf growth 48h,Sm TGR inh,Pf growth 96h,HCMV antiviral
CCOC(=O)Cn1nnnc1CN(Cc1ccccc1)Cc1cc2cc(CC)ccc2[nH]c1=O,2.7%,4.2%,-13.7%,13.3%,11.7µM*,-28.6
CCn1cc(C2=NC(CC(C)C)CO2)c2ccccc21 (stereo unspecified),10µM*,-2.0%,-21.9%,3.3%,-13.1%,-1.3
O=C(CCc1c[nH]c2ccccc12)N[C@@H](Cc1c[nH]c2ccc(O)cc12)C(=O)O,10.6%,1.0%,3.7µM*,2.0%,4.65µM*,-24.9
COc1ccc(N(C(=O)c2cccc(C)c2)S(=O)(=O)c2ccc(Cl)cc2)cc1,/,/,/,-1.6%,/,-14.2
O=C(c1cccn1-c1nnc(N2CCCCC2)s1)N1CCN(c2ccccc2)CC1,/,/,/,0.1%,/,0.0
COc1ccccc1N1CCN(C(=O)C(F)F)CC1,21.0%,-0.9%,/,19.7%[11.4 µM],?,-37.7
CCc1nnc(NS(=O)(=O)c2ccc(NC(=O)c3ccccc3OC)cc2)s1,-2.0%,5.5%,-0.8%,7.7%,3.2%,+
COc1ccc(N2Cc3cccc(C(=O)NC(C)CCc4ccco4)c3C2=O)cc1 (stereo unspecified),-21.5%,-10.6%,/,0.0%,11.7µM*,-25.3
COC(=O)c1c(C)oc2ccc(N(C(=O)c3ccncc3)S(=O)(=O)c3ccc(OC)cc3)cc12,/,/,/,-2.2%,/,-95.2*
O=C(Nc1ccc(Cl)c(C(F)(F)F)c1)C(Cc1ccccc1)NS(=O)(=O)c1cccc2nsnc12 (stereo unspecified),/,/,/,-3.4%,/,-26.4
COc1cccc(/C=C/C(=O)OCC(=O)Nc2ccc3c(c2)OCO3)c1,/,/,/,/,/,-97.4*
Cc1ccc(NC(=O)CSc2nc3ccccc3c3nc(CCn4c(C)nc5ccccc54)nn23)cc1F,/,/,/,-1.4%,/,-11.3
COC(=O)C1=CN(Cc2cccs2)C=C(C(=O)OC)C1c1ccc(OC)cc1OC,-11.3%,0.4%,?,0.0%,30.1%,3.2
Cc1ccc(NC(=O)COC(=O)c2ccc(Cl)nc2)cc1S(=O)(=O)N1CCCCC1,3.2%,0.3%,?,4.8%,-14.5%,-6.7
CCCCCCCCN1C(=O)[C@H](CC(=O)NCCCOCCCC)C[C@@]2(C(=O)OCC)CCCC=C12,/,/,/,/,/,18.7
CCn1c2ccccc2c2cc(NC(=O)C(C)Oc3ccccc3)ccc21 (stereo unspecified),-23.2%,-6.3%,?,4.4%,?,17.0
Cc1ccsc1C(=O)N1CC=C(c2ccccc2)CC1,14.8%,0.2%,?,-8.5%,-23.9%,20.2
Cc1ccc(NC(=O)Cc2nc(COC(=O)c3c(F)cccc3Cl)cs2)cc1,8.91µM*,-14.5%,/,/,/,-16.8
Cc1ccc(CNC(=O)COc2ccccc2-c2ccccc2)cc1,-16.4%,-11.4%,-14.4%,-2.3%,10.4µM*,?
C/C(=N\OC(=O)c1ccc(Cl)cc1)c1nccs1,3.6%,-4.9%,12.6%,11.5%,2.2%,3.8
O=C1CCC[C@H]2[C@@H](Cc3ccccc3)[C@@H](NS(=O)(=O)c3ccc(F)cc3)CC[C@]23CCCN13,/,/,/,/,/,-28.2
CN(Cc1ccc2c(c1)OCO2)C(=O)c1cc(-c2ccccc2)c(N2CCOCC2)s1,10µM*,0.1%,?,2.5%,?,0.0
COc1ccnc(N2CCN(c3ccc(Cl)cc3)CC2)c1C#N,31.6µM*,-1.0%,24.0%,12.1%,102.6%,-67.8*
C#CC1(N2CCCCC2)CCCCC1,/,/,/,/,/,-62.2*
O=C(NCC(c1cccnc1)N1CCN(c2ccccc2F)CC1)c1ccc(F)cc1 (stereo unspecified),/,/,/,-2.3%,/,-21.3
